74 molecules from ChEMBL document CHEMBL3988442, “University of Dundee, Small-Polar-MMV Screening Library” (2021) can be followed below.

Assay [1] has as its target T1, Aspartate--tRNA(Asp/Asn) ligase (Mycobacterium tuberculosis (strain ATCC 25618 / H37Rv)) (UniProt P9WFW3). Note: in the data most compounds retested in dose-response had high values.
T1 sequence (whole entry): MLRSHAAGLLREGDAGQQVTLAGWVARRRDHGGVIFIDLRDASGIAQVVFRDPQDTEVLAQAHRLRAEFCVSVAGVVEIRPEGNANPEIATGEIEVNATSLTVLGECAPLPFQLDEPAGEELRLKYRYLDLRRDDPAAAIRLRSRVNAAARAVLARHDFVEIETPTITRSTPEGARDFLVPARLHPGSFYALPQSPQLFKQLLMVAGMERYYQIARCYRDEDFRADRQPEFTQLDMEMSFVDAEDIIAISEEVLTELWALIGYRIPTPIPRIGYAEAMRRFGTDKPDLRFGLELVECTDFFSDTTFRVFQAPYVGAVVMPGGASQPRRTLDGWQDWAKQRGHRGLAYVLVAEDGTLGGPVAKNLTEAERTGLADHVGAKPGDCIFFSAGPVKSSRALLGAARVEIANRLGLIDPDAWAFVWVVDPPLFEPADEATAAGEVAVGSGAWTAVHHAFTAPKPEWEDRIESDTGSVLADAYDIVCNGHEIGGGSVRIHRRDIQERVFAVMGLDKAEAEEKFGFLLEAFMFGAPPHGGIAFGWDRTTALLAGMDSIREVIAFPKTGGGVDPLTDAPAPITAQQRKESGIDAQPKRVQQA
As to the kind of experiment: Assay for Asp RNA synthetase-1 from Mycobacterium tuberculosis. It is filed as functional. Also on record: scale not given: direction of the effect not stated beside the values. The following applies: 30 µM.

Assay [2] deals with Shiga toxin 2 (Escherichia coli O157:H7) (UniProt P09385+P09386). As to the kind of experiment: E. coli 0.157:H7 Shiga Toxin SOP - stx2 screening assay. The class given is functional. Also on record: scale not given: direction of the effect not stated beside the values. The following applies: 30 µM.

For `Cc1ncc2c(n1)CN(Cc1nnc(Cc3ccccc3)o1)CC2`, the Percent Effect in assay [1] is 0.379%; in assay [2], -26.9%.
For `Cc1cccnc1C(=O)N1CCCC(c2[nH]ncc2S(C)(=O)=O)C1` (stereo not drawn) the same measures were 3.25% and 15.7%.
In the case of `O=C(NCc1ccccc1)N1CCC2(CC(=O)N(c3ccsc3)C2)C1` (stereo not drawn), the figures for the Percent Effect in assay [1] and in assay [2] were -2.24% and -10.6%, respectively.
With `COc1cccc(-n2c(C)cc(C(=O)O)c2C)c1`, the Percent Effect in assay [1] was -3.77%; in assay [2], 5.95%.
For the molecule `Cc1ccsc1C(=O)N1Cc2ccccc2C2(CCN(C)CC2)C1`, the Percent Effect is 5.26% in assay [1] and 5.47% in assay [2].
On to `CCOc1cc(C)nc(N2CCN(C(=O)CC)CC2)n1`, for which the Percent Effect came out at 0.408% in assay [1] and 12.8% in assay [2].
Turning to `CCc1nc(CN(C)C2CCN(Cc3ccc(C#N)cc3F)C2)no1` (stereo not drawn), the Percent Effect in assay [1] is -1.38%; in assay [2], 20.3%.
In the case of `Cc1[nH]c2ccccc2c1-c1ccnc(NCCN2CCOCC2)n1`, the Percent Effect in assay [1] is 7.28%; in assay [2], -44.9%.
For the molecule `CN(Cc1nnc2n1CCC2)C(=O)NCCc1ccc2c(c1)OCO2`, the Percent Effect in assay [1] was found to be 10.3%; in assay [2], 19.1%.
Turning to `Cc1cnn(CC(C)NCc2nc(-c3ccco3)no2)c1` (stereo not drawn), the Percent Effect in assay [1] was -4.9%; in assay [2], 2.91%.
`CCN(C(=O)CN(C)C(c1cccc(F)c1)c1ccccn1)C1CC1` (stereo not drawn): the Percent Effect in assay [1] was -2.49%; in assay [2], 8.33%.
For the molecule `CCS(=O)(=O)N1CCc2ccc(NC(=O)Nc3cccc(SC)c3)cc21`, the Percent Effect is -4.68% in assay [1] and -22% in assay [2].
Take `Cc1nc(C2CCN(C(=O)CO)CC2)cc(N2CCOCC2)n1`: the values for the Percent Effect in assay [1] and in assay [2] were -1.91% and 17.7%, respectively.
Consider `Fc1cccc(N2CCCC3(C2)CN(c2ncccn2)CCO3)c1` (stereo not drawn), for which the Percent Effect in assay [1] was 2.81%; in assay [2] it was -2.38%.
On to `Cc1nc(CN2C[C@@H]3CN(C(=O)C4CC4)C[C@@H]3C2=O)cs1`, for which the Percent Effect is -6.04% in assay [1] and -17.6% in assay [2].
For `C1CC(NCc2nc(C3CC3)no2)CN(Cc2noc(C3CC3)n2)C1` (stereo not drawn), the Percent Effect is -2.94% in assay [1] and 13.3% in assay [2].
For `O=C(NCc1ccco1)[C@H]1C[C@H]2OCC[C@H]2N(C(=O)c2ccco2)C1` the same measures were 3.58% and 6.55%.
For `CN(C)C(=O)NC[C@H]1OC[C@@H]2CCN(Cc3ccoc3)C[C@@H]21`, in that order: 1.28% and -22.6%.
Regarding `CC(C)NC(=O)c1ccc2c(c1)nc1n2CCN(C(C)C)C1`, the Percent Effect was -0.435% in assay [1] and -61.8% in assay [2].
Regarding `CC(C)C(=O)N1CCN(Cc2csc(-c3ncccn3)n2)CC1`, the Percent Effect in assay [1] is -4.22%; in assay [2] it was 0.445%.
As for `COc1cc(CNCc2ccc(NC(=O)NC(C)C)cc2)cc(OC)c1`, the Percent Effect was 1.67% in assay [1] and -65.1% in assay [2].
For `Cc1noc(C)c1CN1CCN(C(=O)Cn2cncn2)CC1`, in that order: 3.12% and 7.4%.
For `CC(NC(=O)N1CCN(c2ccc(Cl)cc2)CC1)C(=O)N1CCSCC1` (stereo not drawn) the same measures were -5.11% and 11.9%.
Regarding `Cc1nc(C)c(CC(=O)N2C[C@H]3CC[C@@H]2CN(C(=O)N(C)C)C3)c(=O)[nH]1`, the Percent Effect in assay [1] is 0.0987%; in assay [2], -13.6%.
For `Cc1ccc(C(=O)N2CCC3(CC2)CCN(CCN(C)C)C3=O)cn1` the same measures were -4% and -1.78%.
As for `CCc1nc2n(n1)CC(NCc1ccnc(-c3ccccc3)n1)CC2` (stereo not drawn), the Percent Effect in assay [1] is -7.45%; in assay [2], 5.5%.
With `Cc1cc(CN2Cc3ccccc3CC2c2nnc(C)o2)on1` (stereo not drawn), the Percent Effect in assay [1] is -0.894%; in assay [2], 8.24%.
On to `CN(C)c1cc(CNC(=O)c2ccc(F)cc2F)ccn1`, for which the figures for the Percent Effect in assay [1] and in assay [2] were -4.92% and -51.7%, respectively.
For the molecule `COc1ccc(C(=O)N(Cc2cnn(C)c2)C(C)C)cc1Br`, the Percent Effect is -1.07% in assay [1] and 5.59% in assay [2].
`CCc1cc(NC2CCN(S(C)(=O)=O)CC2)n2nc(C)c(C)c2n1`: the Percent Effect in assay [1] is 1.78%; in assay [2], -16%.
As for `CCOc1cc(C(=O)N2CCCC(c3cc(C(N)=O)[nH]n3)C2)ccn1` (stereo not drawn), the Percent Effect in assay [1] was -1.21%; in assay [2], 25.9%.
Regarding `CCOc1cccc(CNc2ccccc2C(=O)OC)c1O`, the Percent Effect in assay [1] is -5.37%; in assay [2], -53.6%.
Regarding `CN1CC2(COCCN(C(=O)c3ccco3)C2)OCC1=O` (stereo not drawn), the Percent Effect in assay [1] is 8.76%; in assay [2] it was 9.96%.
With `N#CC1(C(=O)N2CCN(Cc3ccon3)CC2)CCC1`, the Percent Effect is -1.89% in assay [1] and 3.73% in assay [2].
With `O=C1[C@@H]2CCN(Cc3ccoc3)C[C@@H]2OCCN1c1ccccc1`, the Percent Effect is -0.779% in assay [1] and 4.03% in assay [2].
For `CN(Cc1cccc(F)c1)C(=O)CN1CCCC1CCc1ccccc1` (stereo not drawn), in that order: -1.52% and -33.4%.
For the molecule `COCC(=O)N1CCC(c2nccn2CC2CC2)CC1`, the Percent Effect was -0.435% in assay [1] and -12.6% in assay [2].
On to `COc1ccc(C)cc1CN1CCCC1Cn1nc(C)nc1C` (stereo not drawn), for which the Percent Effect in assay [1] is -7.82%; in assay [2], -25.1%.
For `CC(=O)NCc1ccc(C(=O)N2CCCC2c2cnn(C)c2)o1` (stereo not drawn) the same measures were 1.21% and 21.1%.
For `CC(C)Cc1noc(CN2CCN(CCO)CC2)n1`, the Percent Effect is -3.95% in assay [1] and 25.7% in assay [2].
For the molecule `c1nc2c(c(C3CC3)n1)CCN(Cc1ccoc1)CC2`, the Percent Effect in assay [1] was 2.3%; in assay [2], -14.5%.
`CC(=O)N1CCC(C(=O)NCCN2CCC(C)CC2)CC1`: the Percent Effect in assay [1] was determined as 0.167%; in assay [2] it was 0.682%.
For `COc1ccc(Cc2cccc(C3CCN(C)CC3)n2)cc1` the same measures were -1.77% and -4.18%.
As for `CC(=O)NCC(=O)N1Cc2nccn2CC(CN2CCCC2)C1` (stereo not drawn), the Percent Effect in assay [1] was -4.29%; in assay [2], 2.69%.
As for `COc1ccc2c(c1)C1(CCN(Cc3ccoc3)CC1)N(C)CC2`, the Percent Effect was 0.685% in assay [1] and -9.8% in assay [2].
For `CN(C)C(=O)N1CCN(C(=O)C(c2ccccc2F)N(C)C)CC1` (stereo not drawn), the Percent Effect is 0.752% in assay [1] and -3.65% in assay [2].
For the molecule `Cn1ccc(C(=O)NC2CCC23CCN(Cc2cccnc2)CC3)c1` (stereo not drawn), the values for the Percent Effect in assay [1] and in assay [2] were 0.843% and -5.95%, respectively.
For the molecule `O=C(NCCNc1ncccn1)N(Cc1ccc(F)cc1F)C1CC1`, the values for the Percent Effect in assay [1] and in assay [2] were -3.51% and 12.1%, respectively.
As for `Cc1cc(F)ccc1S(=O)(=O)NCc1cccc(C(=O)N2CCCC2)c1`, the Percent Effect in assay [1] was -1.3%; in assay [2], 30.6%.
`CN(C)S(=O)(=O)c1ccc(CN2CCCC2c2ccc[nH]2)o1` (stereo not drawn): the Percent Effect was -3.62% in assay [1] and 8.06% in assay [2].
`CCOc1cc(C)ccc1NC(=O)N(C)Cc1cnn(C)c1`: the results for the Percent Effect in assay [1] and in assay [2] were 4.37% and 24%, respectively.
`Cc1nn(CC(C)C)c(N(C)C)c1CNCc1cccnc1N(C)C`: the Percent Effect stood at 0.161% in assay [1] and 24.5% in assay [2].
Turning to `C1CC(CN2CCO[C@H]3[C@H](OCC4CC4)CC[C@@H]32)CCO1`, the Percent Effect in assay [1] was 0.999%; in assay [2], -6.68%.
Consider `CCOC(=O)CCNC(=O)N1CCN(c2nc3ccccc3n2C)CC1`, for which the Percent Effect in assay [1] is -4.71%; in assay [2] it was -68.4%.
On to `Cc1nc(CN2CCCN(C(=O)C3(C#N)CCCCC3)CC2)cs1`, for which the Percent Effect is 1.34% in assay [1] and 11.8% in assay [2].
For `CC(N(C)Cc1nc2c(cnn2C)c(=O)[nH]1)C(C)(C)C` (stereo not drawn), the Percent Effect in assay [1] was found to be 5.45%; in assay [2], 28.9%.
For `Cc1cccc(CN2CCN(Cc3ccccc3)CC(O)C2)n1` (stereo not drawn), in that order: 2.13% and 13.4%.
For the molecule `N#Cc1ccc(F)c(CN2CCCC2Cn2cnc3ccccc32)c1` (stereo not drawn), the Percent Effect was -0.466% in assay [1] and 31.2% in assay [2].
On to `c1coc(-c2noc(CN3CCCC(Cn4cncn4)C3)n2)c1` (stereo not drawn), for which the Percent Effect is -6.28% in assay [1] and -10.4% in assay [2].
Regarding `COCCN1CCN(Cc2cccc(C(=O)N(C)C)c2)CC1C` (stereo not drawn), the Percent Effect in assay [1] is 1.34%; in assay [2] it was -34.7%.
As to `COc1ccc(CN2CCC3(CC(Nc4ccncn4)C3)C2)c(OC)c1` (stereo not drawn), the Percent Effect was -0.368% in assay [1] and -11.8% in assay [2].
For the molecule `c1ccc(CN2CCc3ncnc(-c4ccsc4)c3CC2)nc1`, the figures for the Percent Effect in assay [1] and in assay [2] were 0.199% and -6.45%, respectively.
Turning to `CC(C)(C(=O)NCC(N)=O)c1ccccc1F`, the Percent Effect in assay [1] is -1.56%; in assay [2], -19.3%.
Regarding `CCn1ncc(CN2CCc3c(nc(-c4cccnc4)[nH]c3=O)C2)c1C`, the Percent Effect is -5.25% in assay [1] and -14.2% in assay [2].
Regarding `O=S1(=O)CCCN1Cc1coc(-c2cccs2)n1`, the figures for the Percent Effect in assay [1] and in assay [2] were -3.68% and 0.853%, respectively.
Turning to `CCc1cnc(CNc2ccc(C(=O)N3CCCC(C)C3)cc2C)o1` (stereo not drawn), the Percent Effect in assay [1] was -5.74%; in assay [2], 21.6%.
Turning to `CC(C)c1nnc2n1CCN(CC(=O)Nc1sccc1C#N)C2`, the Percent Effect amounted to 8.51% in assay [1] and 16.9% in assay [2].
Turning to `O=C(c1cccs1)N1CCC(O)(CN2CCc3ccccc3C2)C1` (stereo not drawn), the Percent Effect in assay [1] was -5.2%; in assay [2], -25.3%.
As to `COCCN1CC[C@]2(CN(C(=O)c3cccs3)C[C@H]2C)C1=O`, the Percent Effect in assay [1] is 1.59%; in assay [2], -8.13%.
For `O=C(c1ccccn1)N1CCc2c(nc(N3CCCC3)[nH]c2=O)C1` the same measures were -2.28% and -39.9%.
For `Cc1cnn(CC2CCCN2Cc2coc(-c3ccccc3)n2)c1` (stereo not drawn), the Percent Effect in assay [1] was -5.72%; in assay [2], -30.1%.
Turning to `c1ccc2sc(CN3CCCC3c3noc(C4CC4)n3)nc2c1` (stereo not drawn), the Percent Effect in assay [1] is -1.34%; in assay [2], 3.03%.
For `CCCc1cc(=O)n(CC(N)=O)c(-n2nc(C)cc2C)n1` the same measures were 3.6% and -3.82%.
As to `COCc1noc(-c2ccc(N(C)Cc3cc(C)no3)nc2)n1`, the Percent Effect in assay [1] is 0.703%; in assay [2], -7.35%.
